Inconclusive results are not listed. The source made the active and inactive calls. Calls come from the whole dose curve; as a rule, active = well fitted inhibition curve with a large enough effect; inconclusive = small, poorly fitted or top-dose-only effect; inactive = no such curve, though single readings can be large or run the other way.
What follows are molecules tested against Retinaldehyde dehydrogenase 3 (Homo sapiens) (UniProt P47895) (assay: qHTS for Inhibitors of the Aldehyde Dehydrogenase Family (ALDH1A3) Primary screen (AID 2061315;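 note: plate controls were DMSO vehicle for no effect and reference inhibitor for full effect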)). Conditions: ALDH inhibition qHTS; series mostly up to 56 µM; activity change, negative = inhibition: at the top concentration.

Row | SMILES | activity change, negative = inhibition
1 | CC1OC(OCC2OC(OC3CCC4(C)C(CCC5(C)C4CC=C4C6CC(C)(C)CCC6(C(=O)OC6OC(CO)C(O)C(O)C6O)CCC45C)C3(C)CO)C(O)C(O)C2O)C(O)C(O)C1O (stereo not drawn) | 4.71% [at 16.9 µM] (inactive)
2 | CC1(C)CCCC2(C)C1C(O)C=C(CO)C2(O)CO (stereo not drawn) | -11.9% (inactive)
3 | C=CC1(C)CC2=CCC3C(C)(C(=O)O)CCCC3(C)C2CC1OC(C)=O (stereo not drawn) | 8.87% (inactive)
4 | O=C1NC(=Nc2ccccc2F)S/C1=C\c1ccc(C(=O)O)cc1 | 7.12% (inactive)
5 | C[C@@]12C[C@]3(O)O[C@H](O1)[C@]1(COC(=O)c4ccccc4)[C@H]3C[C@@]12O[C@@H]1O[C@H](CO)[C@@H](O)[C@H](O)[C@H]1O | -1.25% [at 28 µM] (inactive)
6 | Cc1ccccc1-n1c([C@H](C)Nc2nc(N)nc3nc[nH]c23)nc2cccc(C)c2c1=O | 5.19% (inactive)
7 | CC1(C)CC[C@]2(C(=O)O[C@@H]3O[C@H](CO)[C@@H](O)[C@H](O)[C@H]3O)CC[C@]3(C)C(=CCC4[C@@]5(C)CC[C@H](O[C@@H]6O[C@H](C(=O)O)[C@@H](O)[C@H](O)[C@H]6O)C(C)(C)C5CC[C@]43C)C2C1 (stereo partly drawn) | 9.31% [at 16.9 µM] (inactive)
8 | COC1CC(=O)C23C(=O)NC(Cc4c[nH]c5ccccc45)C2C(C)C2(C)OC2C3/C=C/CC(C)CC1O (stereo not drawn) | 2.52% [at 28 µM] (inactive)
